This note sets out measurements from the supplement of paper PMC3334620.

Whole data set: some 33,000 sequences, median “E-score (-0.5 to 0.5)” near -0.036, cut for the highest 2% near 0.37. This excerpt belongs to a sample that is enriched for the highest values.

The test concerns the target T1, Yer064c (UniProt P40041).
T1 sequence: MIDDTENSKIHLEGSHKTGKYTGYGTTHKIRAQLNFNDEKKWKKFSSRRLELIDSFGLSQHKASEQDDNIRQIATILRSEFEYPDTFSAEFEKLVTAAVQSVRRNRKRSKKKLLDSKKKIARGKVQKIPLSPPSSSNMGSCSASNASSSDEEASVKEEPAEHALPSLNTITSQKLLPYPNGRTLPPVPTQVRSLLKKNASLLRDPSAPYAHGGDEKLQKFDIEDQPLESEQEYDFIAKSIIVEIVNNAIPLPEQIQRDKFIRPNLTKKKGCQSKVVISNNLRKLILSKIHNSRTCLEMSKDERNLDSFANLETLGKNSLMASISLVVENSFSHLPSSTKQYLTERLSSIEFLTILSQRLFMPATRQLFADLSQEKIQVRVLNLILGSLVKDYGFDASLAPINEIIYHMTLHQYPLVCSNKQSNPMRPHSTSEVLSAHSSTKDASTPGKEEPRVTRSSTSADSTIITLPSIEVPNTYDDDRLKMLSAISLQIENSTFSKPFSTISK
The experiment in a line: PBM E-score (8-mer binding enrichment) (E-score (-0.5 to 0.5)); higher = stronger / more preferred TF binding. Particulars: protein concentration: 200 nM; construct: GST-full length. A digest of the protocol:
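Universal all-10-mer Agilent arrays, fresh or stripped once, were converted to double-stranded form by primer extension. GST-tagged yeast transcription factors from PURExpress in vitro transcription/translation, full-length or DNA-binding domain only, were applied at about 100-200 nM and detected with fluorescent anti-GST. After masliner normalisation, the Universal PBM Analysis Suite scored each ungapped eight-base word together with its reverse complement by E-score.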
For AGTCCTAT, the “PBM E-score” value was found to be 0.306. As for CACTCACC, the “PBM E-score” value is 0.207.

As for CGAGAATA, the “PBM E-score” value was determined as -0.0825. With ACTCCACG, the “PBM E-score” value came to 0.0785. For the sequence CCCGGCAA, the “PBM E-score” value was found to be -0.166. With GGAACCAA, the “PBM E-score” value is -0.106. The value for CTTAATCC was 0.114; that for ACATTCTA was 0.0824; that for ATGCTTTG was -0.00054. Take ACGCACAG: the “PBM E-score” value came to -0.247. For GGCTAGAA the value was 0.00723; for ACCCTGAC, 0.158; for AACTAGTC, 0.355. For the sequence CGAGTCCA, the “PBM E-score” value was 0.0419.

As for GGCCGTCA, the “PBM E-score” value was determined as -0.262. For AGTTAGTG the value was 0.0232; for GGAGACTA, 0.375; for ACTCACCT, 0.338.

Regarding GAGACATA, the “PBM E-score” value was 0.334.

With CACTCGTA, the “PBM E-score” value is -0.0316.

Take CCGTTTGA: the “PBM E-score” value was 0.0399. TGTCAGAA: the “PBM E-score” value was -0.00325. For GACTACGC the value was 0.391; for AGCTACCA, 0.0223; for AGGCGACT, 0.387.

GTGAATCA: the “PBM E-score” value was found to be 0.48. For CTAGAGGC the value was -0.0949; for ATTTTGTA, 0.00667; for AAATGACG, 0.0769. The value for TAGTCGCA was 0.412; that for GAGATGAC was 0.367. Take CAAAGTCA: the “PBM E-score” value was 0.399.

Regarding CACTGTGG, the “PBM E-score” value was -0.177. For CAGACGAC the value was 0.137.

For the sequence ACTGGGAC, the “PBM E-score” value was 0.0246. For CGTCAGAG, the “PBM E-score” value worked out at -0.136. The value for AATGAATC was 0.39; that for CACTCAAC was 0.0472; that for CGAAGGAC was 0.079. The value for CGACTATC was 0.359.

On to ACAATCAC, for which the “PBM E-score” value was 0.351. With AACTATCC, the “PBM E-score” value was -0.235. For GGGAAACC the value was -0.0566; for AAAGTGAG, 0.188. Turning to ATGAGTAC, the “PBM E-score” value was 0.415.

With AAGACTCG, the “PBM E-score” value amounted to 0.373. With TCCACAAA, the “PBM E-score” value was 0.0257. The value for ACGTGACG was -0.176. The value for CGTTAGAC was -0.00028. The value for CGTCAGCA was -0.0315; that for AGACTACG was 0.322; that for ATTCATTA was 0.21.

Regarding CCGGGGGC, the “PBM E-score” value worked out at -0.128. For TACTCTGA, the “PBM E-score” value is 0.156. With GGAGTCAA, the “PBM E-score” value came to 0.431. For the sequence GCTCATTA, the “PBM E-score” value was determined as -0.044. For AAGTCACT the value was 0.399.

For the sequence CGTGACAA, the “PBM E-score” value is -0.253.

Take AAGCTTAA: the “PBM E-score” value came to 0.0226. The value for GGCGCGAA was -0.0884; that for TGTCGTAA was -0.0131; that for GAAAGAAA was -0.0206. Consider CCTCAGCA, for which the “PBM E-score” value was -0.202.

As for ATCTCTAA, the “PBM E-score” value is 0.0574. For GTAATCAC the value was 0.413. For CGAGTCAG the value was 0.46. With ACCGAGTC, the “PBM E-score” value worked out at 0.377. The value for AGCGGAAG was -0.191.

CTAGTCCA: the “PBM E-score” value is 0.109. With TACTCCAA, the “PBM E-score” value came to 0.00552. With AGTCGCTG, the “PBM E-score” value turned out to be 0.303. The value for GGTAGTCA was 0.479; that for CGTCTTCC was -0.0994. The value for CGCTTCCA was -0.24; that for CGATTCCA was -0.102; that for ATGGAGTA was 0.182. For ACGTCACG the value was -0.289. For CCAGTCGA, the “PBM E-score” value amounted to 0.00412. Take GCCATTCA: the “PBM E-score” value was -0.0419. The value for ATGATTGG was 0.286; that for ACGTCTAA was 0.0568; that for GTACCGCA was -0.0756. The value for ATGACTGA was 0.464; that for CCGCACCA was 0.017. For AGTATGGC the value was 0.0363; for CACTCATG, 0.222.
